Assay results reported in PubChem BioAssay (NCI).
The panel holds about 83,000 compounds, 20% with a hit somewhere; the sample as a whole holds those more often.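 Negative percent growth values reflect cell death: -40 means 40% of the cells present at the start died, and -100 means all died.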 A number with no mark means an inactive call. Calls of active or inactive are those of the source. Rule for the calls: active = growth percent below 10; inactive = the rest.

How the values were obtained:
Experiment in all cases: NCI-60 one-dose screen, 48 h (100 = growth as untreated, 0 = no growth, -100 = all killed)
Conditions in all cases: 10 µM unless noted
[1] = tested on: HCT-15 colon
[2] = tested on: SNB-75 CNS
[3] = tested on: SNB-19 CNS
[4] = tested on: U251 CNS
[5] = tested on: PC-3 prostate
[6] = tested on: SK-MEL-5 melanoma
[7] = tested on: UACC-62 melanoma
[8] = tested on: LOX IMVI melanoma
[9] = tested on: SK-MEL-2 melanoma
[10] = tested on: EKVX NSCLC
[11] = tested on: SN12C renal
[12] = tested on: UO-31 renal
[13] = tested on: TK-10 renal
[14] = tested on: ACHN renal
[15] = tested on: CAKI-1 renal
[16] = tested on: A498 renal
[17] = tested on: CCRF-CEM leukemia
[18] = tested on: SK-MEL-28 melanoma
[19] = tested on: MOLT-4 leukemia

Row | SMILES | growth [1] | growth [2] | growth [3] | growth [4] | growth [5] | growth [6] | growth [7] | growth [8] | growth [9] | growth [10] | growth [11] | growth [12] | growth [13] | growth [14] | growth [15] | growth [16] | growth [17] | growth [18] | growth [19]
1 | COc1cc(CC(=O)n2ncc3ccc(N)cc32)cc(OC)c1OC | 88.2% | 87.3% | 101% | 98.4% | 88.2% | 92.9% | 92.9% | 90.1% | 98% | 91.8% | 107% | 70.2% | 108% | 94.9% | 85.9% | 97.4% | 101% |  | 
2 | NS(=O)(=O)c1ccc(Cn2c(SCC(=O)N/N=C/c3ccccc3O)nc3ccccc3c2=O)cc1 | 75% | 84.3% | 55.6% | 43.1% | 67.9% | 58.1% | 38.1% | 16.1% | 36.6% | 60.1% |  | 61% | 53.8% | 72.3% | 54.2% |  | 23.2% | 57.7% | 20.8%
3 | Cc1cccc(-c2cn3ccnc3c(-c3ccc4ncn(Cc5ccccc5)c4c3)n2)c1 | 64.8% | 78.3% | 97.4% | 80.6% | 75.2% | 89.9% | 97.5% | 85.2% | 93.7% | 77.7% | 95.3% | 58.3% | 110% | 87.6% | 75.2% | 77.9% | 78.9% |  | 63.1%
4 | Nc1c(C(=O)Nc2cccc3cnccc23)sc2nc3c(cc12)CN(Cc1ccccc1)CC3 | 107% | 96.5% | 99.6% | 108% | 91.3% |  | 96.4% | 103% | 116% | 101% | 97.5% | 75.5% | 140% | 99.9% | 90.1% |  | 109% | 111% | 107%
5 | Cc1cc2c(C(=O)NCC#N)cccc2n1-c1nc2c(c(NCc3ccccc3)n1)CCCC2 | -52.8% (active) | -11.4% (active) | -49.1% (active) |  | -18.8% (active) | -93.4% (active) | -78.2% (active) | -85% (active) | -44.7% (active) | -18.8% (active) | -67.9% (active) | -84.3% (active) | -17.7% (active) | -4.35% (active) | -2.84% (active) |  | 7.4% (active) | -28.2% (active) | -15.6% (active)
6 | OC(c1ccc(F)c(C(F)(F)F)c1)c1cnccc1NC1CCCCC1 (stereo unspecified) | 64.7% | 68.7% | 82.9% | 63.5% | 58.7% | 49.4% | 71.2% | 69.7% |  | 69.3% | 65.3% | 49.6% | 71.1% | 81.9% | 64.3% | 59.6% | 57.2% | 84.8% | 56%
7 | CCCOc1ccc(/C=N/Nc2cc(C)nc3ccc(Cl)cc23)cc1 | -44.4% (active) | 104% | 58.6% | -58.3% (active) | 48.6% | 79.9% | 88.6% | -95.7% (active) | 91.4% | 72.8% | -10.8% (active) | 7.59% (active) | 102% | 23.3% | 74.2% |  | 2.96% (active) | 64.8% | -42.5% (active)
8 | C=C(C)[C@@H]1CC[C@]2(C(=O)N[C@@H](Cc3ccccc3)C(=O)OC)CC[C@]3(C)[C@H](CC[C@@H]4[C@@]5(C)CCC(=O)C(C)(C)[C@@H]5CC[C@]43C)[C@@H]12 | 94% | 87.1% | 104% | 85.2% | 52.3% | 95.2% | 56.9% | 73.9% | 75.8% | 85.4% | 95.3% | 75.7% | 90.9% | 90.5% | 45.5% | 84% | 84.7% | 97.9% | 64.6%
9 | CNC(=O)c1cccc(Cn2nc(C)c(NC(=O)c3ccc(COc4ccc(C(F)(F)F)cc4C)cc3)c2C)n1 | 49.4% | 80.9% | 47.8% | 44.7% | 34.6% | -6.19% (active) | 63% | 55.2% | 50.5% | 37.5% |  | 50.8% | 56.2% | 54.9% | 46.4% |  | 60.2% | 70.5% | 29.6%
10 | CCN(CC)CCCC(C)Nc1cc(O)cc2cccnc12 (stereo unspecified) | 102% | 74.9% | 93.8% | 88.2% | 86.8% | 116% | 94.4% | 88.7% |  | 106% | 85.7% | 83.4% | 122% | 102% | 109% |  | 108% | 122% | 112%
11 | O=C1Nc2cc(-c3ccc(NS(=O)(=O)c4ccccc4)cc3)ccc2/C1=C/c1ccc[nH]1 | 62.9% | 98.5% | 98.1% | 97.9% | 82.5% | 91.2% | 89.3% | 69.3% |  | 28.9% | 96.2% | 69.2% | 68.9% | 88.5% | 82.9% |  | 63.9% | 108% | 73.1%
12 | O=S(=O)(NCCNc1nccc(-c2c(-c3cccc(F)c3)nc3sccn23)n1)c1ccc(Cl)cc1 | 31.8% | 78.9% | 66.5% | 55.2% | 56.9% | 36.5% | 44.3% | 43.7% | 79.8% | 66.3% | 48.7% | 23.8% | 88.5% | 35.7% | 41.1% |  | 50.4% |  | 46.8%
13 | COc1cc2c(cc1OC)C(=O)/C(=C/c1cc(C)c(O)c(C)c1)S2 | 18.7% | 24% | 38.7% | 27.2% | 38.4% | 21.3% | 43.3% | 44.2% | 42.6% | 40.8% | 50.4% | 54.8% | 66% | 45.3% | 43.9% |  | 17.1% | 65% | 24.5%
14 | CCSCC1CC(O)(c2ccccc2)CC(c2ccc(F)cc2)O1 (stereo unspecified) | 17.4% | 33.1% | 36.1% |  | 9.83% (active) | -36% (active) | 29.2% | 4.29% (active) | 4.62% (active) | 15.2% | -68.9% (active) | 28.6% | 21.9% | 3.1% (active) | -25.2% (active) |  | 22.9% | 26.9% | -11.9% (active)
15 | COc1cc(/C=C2\COc3ccc(-c4ccccc4)cc3C2=O)cc(OC)c1 | 61.3% | 51.8% | 98.9% | 75.8% | 57.9% | 86.3% | 75.9% | 71.9% | 83.9% | 102% | 80.5% | 77.1% | 103% | 88.7% | 71.6% | 95.5% | 20.3% | 97.7% | 30.7%
16 | CC(C)(C)c1cc(C=O)cc(C(C)(C)C)c1O | 102% | 83.6% | 101% | 96.3% | 87.6% | 92% | 85.4% | 98.4% | 96.2% | 126% |  | 103% | 93.2% | 105% | 113% | 105% | 14.3% | 111% | 14.8%
17 | NC1=NN=C(N)C1=Cc1cc2ccccc2n2nnnc12 | 104% | 94.3% | 95.8% | 89% | 86.6% |  | 93.2% | 85.1% | 102% | 77% | 97.9% | 77.1% | 114% | 102% | 91.1% |  | 97.5% | 116% | 94.6%
18 | O=C(Nc1cccc(C(=O)N2CCc3ccc(Cl)cc32)c1)c1ccco1 | 24.2% | 0.916% (active) | 37.6% | 36.7% | 69.7% | 24.3% | 36.3% | 35.9% | 25.8% | 54.1% |  | 45.1% | 77.6% | 48.2% | 29.6% |  | 29.4% | 59.9% | 30.1%
19 | Cc1ccc(-n2c3c(c(-c4ccccc4)c2-c2ccccc2)C2=NCCN2C=N3)cc1 | 81.3% | 70.5% | 88.5% | 92% | 76.8% |  | 75.1% | 93.6% | 99.3% | 80.8% | 85% | 68.9% | 144% | 96.4% | 72.9% |  | 98.5% | 110% | 92.9%
20 | CCC(=O)Oc1ccc(/C(=C(\C)c2ccccc2)c2ccc(OCCN3CCCCC3)cc2)cc1 | 58.6% | 96.5% | 85% | 68.4% | 72.8% | 82.5% | 88.5% | 81% | 92.1% | 87.1% | 79.7% | 64.3% | 84.2% | 102% | 87.8% |  | 84.9% | 71.2% | 60.8%
21 | O=C1CC(=O)OC(c2ccc([N+](=O)[O-])cc2)O1 | -48.8% (active) | 9.16% (active) | 55.2% | 4.05% (active) | 37% | 18.4% |  | -84.5% (active) | -40.2% (active) | 47.8% | -37.6% (active) | -88.2% (active) | -15.5% (active) | -76.2% (active) | -45.7% (active) | 104% | 15.3% |  | 
